# From PubChem BioAssay AID1211 (NMMLSC, 2008)
# Unmarked numbers belong to inactive results. Activity calls are given as the source filed them. The rule behind the calls is not given here.
# Target: Estrogen receptor (Homo sapiens) (UniProt P03372)
# Experiment: displacement of fluorescent estrogen from ERalpha – cell-based, Cos7 ERalpha-GFP, flow cytometry, primary screen (AID 1211);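 note: 0% = DMSO vehicle wells and 100% = no E2-Alexa633 signal left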
# Conditions: fluorescent ligand competition, at 10 µM, active compounds read high
# Chain of Estrogen receptor (Homo sapiens) (P03372 whole entry, looked up): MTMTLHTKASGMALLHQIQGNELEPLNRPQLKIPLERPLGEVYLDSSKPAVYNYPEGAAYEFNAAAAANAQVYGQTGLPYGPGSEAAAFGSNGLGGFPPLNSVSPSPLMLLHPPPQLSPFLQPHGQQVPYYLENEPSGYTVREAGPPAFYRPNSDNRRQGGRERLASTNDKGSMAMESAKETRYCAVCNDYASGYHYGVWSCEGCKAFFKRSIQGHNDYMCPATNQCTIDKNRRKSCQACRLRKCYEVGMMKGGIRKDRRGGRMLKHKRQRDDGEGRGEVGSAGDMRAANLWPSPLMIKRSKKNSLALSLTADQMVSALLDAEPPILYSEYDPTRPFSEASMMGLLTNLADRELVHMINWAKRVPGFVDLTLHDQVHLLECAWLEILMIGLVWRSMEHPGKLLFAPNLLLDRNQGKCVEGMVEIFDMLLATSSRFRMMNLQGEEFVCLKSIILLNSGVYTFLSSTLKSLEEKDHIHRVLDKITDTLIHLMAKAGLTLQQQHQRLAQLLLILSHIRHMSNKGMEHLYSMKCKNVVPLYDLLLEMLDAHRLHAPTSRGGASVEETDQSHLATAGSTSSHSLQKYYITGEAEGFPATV
row,Structure (SMILES),inhibition of ligand binding
1,CCCc1cc(=O)oc2c(C)c(OC3CCCCC3=O)ccc12 (centres undefined),0%
2,CC(=O)c1ccc2c(c1)C1C=CCC1C(c1ccncc1)N2 (centres undefined),9%
3,CC1CCC2(C)c3[nH]c4ccccc4c3CCN2C1=O (centres undefined),0%
4,O=C(O)c1ccc([N+](=O)[O-])c2c1NC(c1ccccc1)C1CC=CC21 (centres undefined),100% (active)
5,COc1cc2c(c([N+](=O)[O-])c1)NC(c1ccc(Br)cc1)C1CC=CC21 (centres undefined),0%
6,O=c1oc2c(CN3CCCC3)c(O)ccc2c2c1CCC2,0%
7,CC1CCCC(C)N1Cc1c(O)ccc2c3c(c(=O)oc12)CCC3 (centres undefined),13%
8,CCOC(=O)c1ccc2c(c1)C1C=CCC1C(c1cccc([N+](=O)[O-])c1)N2 (centres undefined),21%
9,CCOC(=O)c1ccc2c(c1)C1C=CCC1C(C(=O)O)N2 (centres undefined),51%
10,C=CCn1c(COc2ccccc2F)nnc1SCC(=O)NC(=O)NCc1ccco1,11%
11,O=c1cc(-c2ccccc2Cl)oc2c(Br)ccc(O)c12,27%
12,COc1ccc(CCn2c(SCC(=O)Nc3cc(C)on3)nc3ccsc3c2=O)cc1OC,33%
13,CC1(C)CC(=O)C=C(NC2CC(C)(C)NC(C)(C)C2)C1,0%
14,COc1cccc(NS(=O)(=O)c2ccc3c(c2)C2C=CCC2C(c2ccc(C(=O)O)cc2)N3)c1 (centres undefined),37%
15,CCNC(=O)N1c2ccc(OCC)cc2C(C)=CC1(C)C,10%
16,CCOc1ccc(NS(=O)(=O)c2ccc3c(c2)[C@H]2C=CC[C@H]2[C@@H](c2cccc([N+](=O)[O-])c2)N3)cc1,0%
17,Cc1oc2ccc(OCC#N)cc2c1C(=O)OC(C)C,0%
18,COc1ccc(C2CC(c3ccccc3)=NN2C(=O)CSc2nccc(=O)[nH]2)cc1 (centres undefined),20%
19,Nc1nc(N)c2sc3nc4c(cc3c2n1)CCC4,17%
20,CC12CCCCC1(O)[N+](=O)C1=C(CCCC1)N2[O-] (centres undefined),3%

row,Structure (SMILES),inhibition of ligand binding
1,CC(=O)c1ccc(N2Cc3ccccc3C2)cc1,8%
2,CCOc1cc2c(c([N+](=O)[O-])c1)NC(c1ccc(Cl)cc1)C1CC=CC21 (centres undefined),0%
3,Oc1ccc(C=Nc2ccc(N3CCOCC3)cc2)c(O)c1,30%
4,Oc1ccc(-c2[nH]nc(-c3ccccc3)c2-c2nc3ccccc3[nH]2)cc1,33%
5,COc1ccc2[nH]c3c(c2c1)CCNC3=O,21%
6,CCCc1c(C(=O)OCC)[nH]c2c1C(=O)CC(c1ccccc1)C2 (centres undefined),27%
7,COc1cc(/C=N/N2CCN(C3c4ccccc4-c4ccccc43)CC2)cc(OC)c1O,0%
8,CC(=O)c1ccc2c(c1)C1C=CCC1C(c1cccc([N+](=O)[O-])c1)N2 (centres undefined),68% (active)
9,Fc1ccc2c(c1)C1C=CCC1C(c1cc3c(cc1Br)OCO3)N2 (centres undefined),84% (active)
10,COc1cc(C2C3C(C)N(C)C(=O)N(C)C3N(C)C(=O)N2C)ccc1O (centres undefined),0%
11,COc1ccc(NC2=CC(c3cccc(OC)c3)N(c3ccc(OC)cc3)C2=O)cc1 (centres undefined),48%
12,Oc1ccc2c(c1)c1c3n2CCNC3CCC1 (centres undefined),0%
13,CCCOc1cc2oc(=O)c3c(c2cc1CC)CCCC3,0%
14,CCOC(=O)COc1cc2oc(=O)c3c(c2cc1CC)CCCC3,0%
15,CCCCc1cc2c(=O)c(-c3ccccn3)coc2cc1O,1%
16,O=C(NC1CC1)c1ccc2c(c1)C1C3CCC(C3)C1C(c1ccccc1)N2 (centres undefined),86% (active)
17,Cc1nn(-c2ccccc2)c2sc(C#N)c(N)c12,17%
18,COc1ccc(C2(CNCC(N)=O)CCCC2)cc1OC,10%
19,CCCCCCc1cc2c3c(c(=O)oc2cc1OCC(N)=O)CCC3,3%
